Screening data from PubChem BioAssay.
PI5P4Ka inh: PI5P4K alpha (human) kinase inhibition. P48426. PI5P4Kalpha enzyme, ADP-Glo luminescence, 60 min; active compounds read low. max response, %. hit rate 1.2% among 330,000. AID 652105; active = max response of -50% or lower; inconclusive = between -30% and -50%; inactive = -30% or higher; also: value at the top dose of about 77 µM; % is scaled to controls: 0 for no effect and ±100 for the full control effect
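Enzyme plus substrate dispensed, test compounds pinned in, then ATP (5 microM final) added. After 60 min at RT, ADP-Glo reagent 1 for 45 min and reagent 2 for 30 min preceded luminescence imaging.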
PI4K2A inh: PI4K2A (human) kinase inhibition. purified PI4K2A, ADP-Glo luminescence, 1 h; active compounds read low. activity change, negative = inhibition, % at 76.9 µM. hit rate 0.13% among 420,000; in the data active = activity change below about -50%; inconclusive = mostly about -30% to -49%;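 also: -100% = wells without enzyme as full effect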
Target sequence (Q9BTU6 whole entry, looked up): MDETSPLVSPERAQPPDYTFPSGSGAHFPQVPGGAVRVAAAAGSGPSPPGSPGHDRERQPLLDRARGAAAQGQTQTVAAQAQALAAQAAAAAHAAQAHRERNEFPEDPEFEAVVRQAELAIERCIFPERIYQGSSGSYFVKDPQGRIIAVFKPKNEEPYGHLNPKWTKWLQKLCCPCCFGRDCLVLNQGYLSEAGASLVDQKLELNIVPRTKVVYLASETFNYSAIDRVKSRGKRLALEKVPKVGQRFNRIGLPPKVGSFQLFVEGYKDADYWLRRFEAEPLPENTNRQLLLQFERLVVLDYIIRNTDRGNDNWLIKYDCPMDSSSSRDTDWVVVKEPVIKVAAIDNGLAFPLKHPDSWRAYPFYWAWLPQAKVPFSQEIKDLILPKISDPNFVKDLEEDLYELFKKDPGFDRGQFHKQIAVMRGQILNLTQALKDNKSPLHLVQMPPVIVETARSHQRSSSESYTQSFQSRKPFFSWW
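In this quantitative HTS, ADP production by PI4K2A was quantified luminescently after 1 h at ambient temperature; 100 microM adenosine served as plate-quality control.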
Pol kappa inh-1: DNA polymerase kappa (human) inhibition; Q9UBT6; purified Pol kappa, fluorescent DNA synthesis assay, 10 min; Potency, µM (doses to about 107 µM), for the others: at the top dose activity, negative = inhibition, hits mostly inhibitors; hit rate 0.53% among 400,000; AID 588579; also: potency is read from the fitted curve at half-maximal effect; % is scaled to controls: 0 for no effect and ±100 for the full control effect
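Here, compound and 10 nM enzyme are combined for 15 min at room temperature; adding 50 nM substrate (final) starts DNA synthesis, tracked by fluorescence at 0 and 10 min against buffer-only wells.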
Pol iota inh: inhibitors of human DNA polymerase iota; Potency, µM (doses to about 115 µM), for inactives: top-dose activity, negative = inhibition, actives largely listed as inhibitors; Pol iota fluorescent replication assay, 10 min; hit rate 1% among 390,000; AID 588590; Q9UNA4; also: potency is read from the fitted curve at half-maximal effect
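Fluorescent replication assay read twice, at 0 min and 10 min after adding 50 nM (final) substrate. Enzyme (10 nM) and compounds were first incubated 15 min at room temperature; enzyme-free buffer wells were negative controls.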
POLB inh: blocks human DNA polymerase beta activity | Pol beta primer extension/strand displacement, fluorescence kinetic | P06746 | Potency, µM (highest dose often 114 µM), for the others: at the highest dose activity change, negative = inhibition, hits mostly inhibitors | hit rate 1.3% among 340,000; also: potency is read from the fitted curve at half-maximal effect; % is scaled to controls: 0 for no effect and ±100 for the full control effect
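Kinetic readout of DNA synthesis with strand displacement by Pol beta. Compound and 10 nM enzyme sit 15 min at room temperature; 50 nM substrate starts the reaction, read immediately and at 10 min.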
Pol eta inh-1: DNA polymerase eta (human) inhibition | Q9Y253 | recombinant Pol eta, fluorescent DNA replication assay | Potency, µM (top dose mostly 114 µM), for inactives: top-dose activity change, negative = inhibition, hits mostly inhibitors | hit rate 1.2% among 390,000 | AID 588591; also: potency is read from the fitted curve at half-maximal effect; % is scaled to controls: 0 for no effect and ±100 for the full control effect
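Pol eta (10 nM) was preincubated with compounds for 15 min at room temperature, after which fluorescent replication substrate (50 nM final) was added to start the reaction. Fluorescence was read kinetically at 0 and 10 min.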
TbPGK inh: blocks T. brucei phosphoglycerate kinase; Potency, µM (titrated, usually from 57.5 µM), without a hit: at the highest dose activity change, negative = inhibition, actives largely listed as inhibitors; shares compounds with Pol kappa inh-1; hit rate 79% among 500; AID 686980; TbPGK coupled GAPDH assay, Kinase-Glo luminescence; also: potency is read from the fitted curve at half-maximal effect; % is scaled to controls: 0 for no effect and ±100 for the full control effect; nearly all actives have a fitted effect of over 65% in size
POLI cherry-pick: Confirm cherry-picked inhibitors of human polymerase iota; shares compounds with Pol kappa inh-1; Pol iota primer extension, TAMRA/BHQ fluorescence; Potency, µM, hits mostly inhibitors; hit rate 77% among 1,500; AID 720496; also: potency is read from the fitted curve at half-maximal effect
Pol kappa inh-2: confirmation of human DNA polymerase kappa inhibitors; Potency, µM, actives largely listed as inhibitors; purified Pol-kappa, fluorescent strand-displacement substrate; hit rate 76% among 920; shares compounds with Pol eta inh-1; also: potency is read from the fitted curve at half-maximal effect
Pol eta inh-2: confirmation of human DNA polymerase eta inhibitors; shares compounds with Pol eta inh-1; Pol eta primer extension, TAMRA/BHQ fluorescence, 10 min; Potency, µM, most hits filed as inhibitors; AID 720502; hit rate 64% among 2,600; also: potency is read from the fitted curve at half-maximal effect
Active calls of the source: *; ? = inconclusive; / = no result given; ! = not confirmed by another sample; [ ] = another dose, or the depositor's remark. Sampled rows, rich in hits. Any-hit rate of the full collection: about 2.8%. Unless noted, calls follow the shape of the dose curve; as a rule, active = well fitted curve in the direction sought with a large enough effect; inconclusive = small, poorly fitted or top-dose-only effect, or another doubt; inactive = no such curve, though single readings can be large; an effect the other way counts as inactive or inconclusive.

SMILES	PI5P4Ka inh	PI4K2A inh	Pol kappa inh-1	Pol iota inh	POLB inh	Pol eta inh-1	POLI cherry-pick	Pol eta inh-2	others
O=C(O)COc1ccccc1C=NNc1ccc([N+](=O)[O-])cc1S(=O)(=O)Nc1ccc(Cl)cc1	?	7	-34%	?	/	22µM*	84*	48*	Pol kappa inh-2=?
O=C1C=C(Nc2cccc3cccnc23)c2ccccc2C1=O	-10	?	?	18µM*	?	50µM*	?	?
CC(C)(C)OC(=O)N1CCN(/[N+]([O-])=N/Oc2ccc([N+](=O)[O-])cc2[N+](=O)[O-])CC1	/	/	-15%	29%	/	/	/	/
CN(Cc1ccco1)C(=O)c1c[nH]c2ccc(S(=O)(=O)Nc3ccc4c(c3)OCCO4)cc2c1=O	-7	0	-20%	-29%	?	?	/	/
Cc1ccccc1CN1CCCCC(NC(=O)C2CCC2)C1=O (stereo not drawn)	/	-5	/	/	/	/	/	/
Cc1c(O)c2ccccc2n(-c2ccccc2)c1=O	-1	0	2%	-2%[58.9 µM]	/	-17%	/	/
O=C(O)c1[nH]c2ccccc2c1C(c1cc(Cl)cc([N+](=O)[O-])c1O)c1c(C(=O)O)[nH]c2ccccc12	-27	5	50µM*	18µM*	35µM*	20µM*	75*	27*
CCOC(=O)c1cccc(-n2cccc2/C=C2\NC(=O)N(CC(=O)O)C2=O)c1	/	3	-2%	41%	/	-15%	/	/
O=C(N/N=C/c1cc(Cl)cc([N+](=O)[O-])c1O)NC12CC3CC(CC(C3)C1)C2	-69*	-5	0%	11%	14µM*	7.9µM*	/	67*	TbPGK inh=15µM*
Cc1c([N+](=O)[O-])cnc2ccccc12	/	/	-4%	37%	/	/	/	/
Cc1cc(C(=O)O)ccc1-c1ccc(/C=C2\NC(=O)N(Cc3ccc(F)cc3)C2=O)o1	-24	0	28µM*	?	?	7.1µM*	17*	17*
CCOc1ccc(/C=C/c2[nH]c(=O)[nH]c(=O)c2[N+](=O)[O-])cc1	?	-2	0%	15%	17%	?	/	/
Cc1nc(S/C(=C\c2ccc(-c3ccc(C(=O)O)c(Cl)c3)o2)C(=O)O)n[nH]1	-71*	-18	8.9µM*	3.2µM*	10µM*	5µM*	17*	5.4*	TbPGK inh=15µM*
COc1ccc(CN2CC[C@H]3C=CC[C@@H](C(=O)N4CCN(c5ccccc5)CC4)[C@H]3C2=O)cc1OC	/	/	14%	11%	/	/	/	/
NC(=O)NC(=O)COC(=O)c1ccc(OC(F)(F)F)cc1	0	-3	-6%	3%	31%	0%	/	/
CC(C)C[C@H](NC(=O)[C@H](CC(C)C)NC(=O)[C@@H](Cc1c[nH]c2ccccc12)NC(=O)[C@H](Cc1ccccc1)NC(=O)[C@@H](Cc1c[nH]c2ccccc12)NC(=O)[C@H](CCC(N)=O)NC(=O)[C@H](CCC(N)=O)NC(=O)[C@@H]1CCCN1C(=O)[C@H](CCCCN)NC(=O)[C@@H]1CCCN1C(=O)[C@@H](CCCNC(=N)N)NC(=O)[C@@H]1CCCN1C(=O)CNC(=O)[C@H](CC(C)C)NC(=O)[C@H](CC(C)C)NC(=O)[C@H](Cc1ccc(O)cc1)NC(=O)CNC(=O)[C@H](C)NC(=O)[C@H](CO)NC(=O)[C@H](CC(N)=O)NC(=O)[C@H](CC(C)C)NC(=O)[C@@H](NC(=O)[C@H](Cc1c[nH]c2ccccc12)NC(=O)CN)[C@@H](C)O)C(N)=O	/	/	12%[60.1 µM]	/	/	/	/	/
Cc1cc(=O)oc2c3c(ccc12)OC/C3=N/N	-12	6	-17%	?	30%	?	42*	30*	Pol kappa inh-2=34*
CCOc1ccc2c(ccc(/C=C/c3cc(C)c4cccnc4c3O)[n+]2C)c1	-85*	-58*	?	?	/	20µM*	19*	21*	Pol kappa inh-2=19*
CC(C)(C)c1ccc(S(=O)(=O)c2cnc(SCC(=O)Nc3ccc(F)c(Cl)c3)[nH]c2=O)cc1	/	-1	?	?	79µM*	28µM*	?	?
NC[C@H](O)c1ccc(O)c(O)c1	0	?	0.71µM*!	4µM*!	-3%[57.1 µM]	-4%	1.5*	1.9*
O=C(Nc1nnc(S(=O)(=O)N2CCOCC2)s1)c1ccc(Cl)cc1	-24	1	2%	-4%	1%	-18%	/	/
O=C1C=CC(n2cc(F)c(=O)[nH]c2=O)O1 (stereo not drawn)	0	-8	/	/	/	20µM*	/	?	TbPGK inh=18µM*
COc1cccc(CN(C(=O)/C=C/c2ccco2)C2CCS(=O)(=O)C2)c1 (stereo not drawn)	-14	-16	89µM*	45µM*	?	?	?	?
Cc1cccc(NC(=O)CN2C(=O)N/C(=C\c3ccc(-c4cccc(C(=O)O)c4)o3)C2=O)c1	?	-6	?	?	?	?	67*	27*
C=CCSC1=N/C(=C\C=C\c2ccco2)C(=O)S1	-63*	-17	14µM*	4.5µM*	2.5µM*	3.5µM*	21*	21*	Pol kappa inh-2=9.5*
SMILES	PI5P4Ka inh	PI4K2A inh	Pol kappa inh-1	Pol iota inh	POLB inh	Pol eta inh-1	POLI cherry-pick	Pol eta inh-2	others
CC(C)NC(=O)COC(=O)c1ccccc1OCC(=O)Nc1ccc(Br)cc1	/	/	11%	-23%	/	/	/	/
COc1ccccc1N1CCN(C(=O)c2nc(SC)ncc2Cl)CC1	/	2	-5%	23%	-14%	-22%	/	/
Cc1ccc(CCNC(=O)c2cc3c(s2)-c2ccccc2OC3)cc1	/	1	?	79µM*	14µM*	?	47*	?
O=C(NC1CCCCN(Cc2cccc(Cl)c2)C1=O)c1ccccn1 (stereo not drawn)	/	4	/	/	/	/	/	/
O=C(NCCN1C(=O)S/C(=C/c2cccnc2)C1=O)C1=NN(c2ccccc2)C(=O)CC1	-9	-20	-14%	-30%	/	-25%	/	/
N#Cc1ccccc1N1CCN(C(=O)c2ccc(NC(=O)c3ccc(Br)o3)cc2)CC1	?	-18	71µM*	22µM*	/	22µM*	?	76*	Pol kappa inh-2=?
CCc1cc(=O)oc2cc(C)c(CN3CCCC3)c(O)c12	/	?	8.9µM*	3.2µM*	7.9µM*	22µM*	?	30*	Pol kappa inh-2=24*
CO/N=C(/C(=O)N[C@@H]1C(=O)N2C(C(=O)O)=C(CSc3cnns3)CS[C@H]12)c1csc(N)n1	/	/	1%[19.4 µM]	/	/	/	/	/
NC1=NC(=O)/C(=C\c2ccco2)S1	-96*	-13	40µM*	?	?	18µM*	17*	27*	Pol kappa inh-2=12*
